Positions count from the first letter of the chain named.
How the values were obtained:
Assay in all cases: PBM; 200 nM protein, PBS
Conditions in all cases: dsDNA, one strand shown
SHOX [1] = molecular target: SHOX (Homo sapiens, UniProt O15266 103-189)
PAX4 [2] = molecular target: T1, PAX4 (Homo sapiens, UniProt O43316 9-242, R200K)
T1 sequence: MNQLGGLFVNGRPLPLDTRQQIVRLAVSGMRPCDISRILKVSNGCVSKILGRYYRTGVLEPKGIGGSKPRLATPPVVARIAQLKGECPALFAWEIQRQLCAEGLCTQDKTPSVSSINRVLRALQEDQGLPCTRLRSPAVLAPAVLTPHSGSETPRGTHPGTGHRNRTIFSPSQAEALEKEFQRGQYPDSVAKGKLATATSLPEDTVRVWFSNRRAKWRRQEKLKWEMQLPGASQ

PAX4 [3] = molecular target: T2, PAX4 (Homo sapiens, UniProt O43316 9-242)
T2 sequence: T1 sequence with K192R

ALX3 [4] = molecular target: ALX3 (Homo sapiens, UniProt O95076 139-225, N203Q)
Sequence of ALX3 (Homo sapiens, UniProt O95076 139-225, N203Q) (O95076 139-225 N203Q): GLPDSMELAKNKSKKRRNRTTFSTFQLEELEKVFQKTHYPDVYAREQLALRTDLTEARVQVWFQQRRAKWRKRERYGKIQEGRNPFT

PAX4 [5] = molecular target: T3, PAX4 (Homo sapiens, UniProt O43316 9-242, R200Q)
T3 sequence: T1 sequence with K192Q

SHOX [6] = molecular target: SHOX (Homo sapiens, UniProt O15266 103-189, R173C)
Sequence of SHOX (Homo sapiens, UniProt O15266 103-189, R173C) (O15266 103-189 R173C): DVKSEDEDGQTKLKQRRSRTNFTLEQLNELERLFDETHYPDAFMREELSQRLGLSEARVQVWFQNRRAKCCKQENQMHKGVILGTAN

PAX4 [7] = molecular target: T4, PAX4 (Homo sapiens, UniProt O43316 9-242, F177V)
T4 sequence: T1 sequence with F169V, K192R

ALX3 [8] = molecular target: ALX3 (Homo sapiens, UniProt O95076 139-225)
Sequence of ALX3 (Homo sapiens, UniProt O95076 139-225) (O95076 139-225): as the sequence (O95076 139-225 N203Q) above, with Q65N counted along it

PAX4 [9] = molecular target: T5, PAX4 (Homo sapiens, UniProt O43316 9-242, F177Y)
T5 sequence: T1 sequence with F169Y, K192R

ALX3 [10] = molecular target: ALX3 (Homo sapiens, UniProt O95076 139-225, L168Q)
Sequence of ALX3 (Homo sapiens, UniProt O95076 139-225, L168Q) (O95076 139-225 L168Q): as the sequence (O95076 139-225 N203Q) above, with L30Q, Q65N counted along it

ALX3 [11] = molecular target: ALX3 (Homo sapiens, UniProt O95076 139-225, L168V)
Sequence of ALX3 (Homo sapiens, UniProt O95076 139-225, L168V) (O95076 139-225 L168V): as the sequence (O95076 139-225 N203Q) above, with L30V, Q65N counted along it

PAX4 [12] = molecular target: T6, PAX4 (Homo sapiens, UniProt O43316 9-242, R227W)
T6 sequence: T1 sequence with K192R, R219W

ALX3 [13] = molecular target: ALX3 (Homo sapiens, UniProt O95076 139-225, N203S)
Sequence of ALX3 (Homo sapiens, UniProt O95076 139-225, N203S) (O95076 139-225 N203S): as the sequence (O95076 139-225 N203Q) above, with Q65S counted along it

PRRX1 [14] = molecular target: PRRX1 (Homo sapiens, UniProt P54821 80-166, F113S)
Sequence of PRRX1 (Homo sapiens, UniProt P54821 80-166, F113S) (P54821 80-166 F113S): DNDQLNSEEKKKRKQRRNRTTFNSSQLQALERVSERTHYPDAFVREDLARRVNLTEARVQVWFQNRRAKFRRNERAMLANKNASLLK

PRRX1 [15] = molecular target: PRRX1 (Homo sapiens, UniProt P54821 80-166)
Sequence of PRRX1 (Homo sapiens, UniProt P54821 80-166) (P54821 80-166): as the sequence (P54821 80-166 F113S) above, with S34F counted along it

ALX4 [16] = molecular target: ALX4 (Homo sapiens, UniProt Q9H161 200-286)
Sequence of ALX4 (Homo sapiens, UniProt Q9H161 200-286) (Q9H161 200-286): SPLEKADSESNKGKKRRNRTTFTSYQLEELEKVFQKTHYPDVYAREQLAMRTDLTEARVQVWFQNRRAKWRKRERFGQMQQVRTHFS

ALX4 [17] = molecular target: ALX4 (Homo sapiens, UniProt Q9H161 200-286, Q225E)
Sequence of ALX4 (Homo sapiens, UniProt Q9H161 200-286, Q225E) (Q9H161 200-286 Q225E): as the sequence (Q9H161 200-286) above, with Q26E counted along it

HOXC10 [18] = molecular target: HOXC10 (Homo sapiens, UniProt Q9NYD6 254-340)
Sequence of HOXC10 (Homo sapiens, UniProt Q9NYD6 254-340) (Q9NYD6 254-340): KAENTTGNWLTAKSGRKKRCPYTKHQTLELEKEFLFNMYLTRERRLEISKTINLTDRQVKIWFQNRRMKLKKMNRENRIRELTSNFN

HOXC10 [19] = molecular target: HOXC10 (Homo sapiens, UniProt Q9NYD6 254-340, K271E)
Sequence of HOXC10 (Homo sapiens, UniProt Q9NYD6 254-340, K271E) (Q9NYD6 254-340 K271E): as the sequence (Q9NYD6 254-340) above, with K18E counted along it

ALX1 [20] = molecular target: ALX1 (Homo sapiens, UniProt Q15699 118-204, L144V)
Sequence of ALX1 (Homo sapiens, UniProt Q15699 118-204, L144V) (Q15699 118-204 L144V): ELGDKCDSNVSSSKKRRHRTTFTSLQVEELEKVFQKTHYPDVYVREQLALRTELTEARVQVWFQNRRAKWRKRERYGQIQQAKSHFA

ALX1 [21] = molecular target: ALX1 (Homo sapiens, UniProt Q15699 118-204, L144R)
Sequence of ALX1 (Homo sapiens, UniProt Q15699 118-204, L144R) (Q15699 118-204 L144R): as the sequence (Q15699 118-204 L144V) above, with V27R counted along it

ALX1 [22] = molecular target: ALX1 (Homo sapiens, UniProt Q15699 118-204)
Sequence of ALX1 (Homo sapiens, UniProt Q15699 118-204) (Q15699 118-204): as the sequence (Q15699 118-204 L144V) above, with V27L counted along it

VAX1 [23] = molecular target: VAX1 (Homo sapiens, UniProt Q5SQQ9 86-172)
Sequence of VAX1 (Homo sapiens, UniProt Q5SQQ9 86-172) (Q5SQQ9 86-172): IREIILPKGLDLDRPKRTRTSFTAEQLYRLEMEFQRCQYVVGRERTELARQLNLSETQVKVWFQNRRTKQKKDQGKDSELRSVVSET

VAX1 [24] = molecular target: VAX1 (Homo sapiens, UniProt Q5SQQ9 86-172, T142I)
Sequence of VAX1 (Homo sapiens, UniProt Q5SQQ9 86-172, T142I) (Q5SQQ9 86-172 T142I): as the sequence (Q5SQQ9 86-172) above, with T57I counted along it

VAX1 [25] = molecular target: VAX1 (Homo sapiens, UniProt Q5SQQ9 86-172, K157R)
Sequence of VAX1 (Homo sapiens, UniProt Q5SQQ9 86-172, K157R) (Q5SQQ9 86-172 K157R): as the sequence (Q5SQQ9 86-172) above, with K72R counted along it

MSX2 [26] = molecular target: MSX2 (Homo sapiens, UniProt P35548 130-214, R199I)
Sequence of MSX2 (Homo sapiens, UniProt P35548 130-214, R199I) (P35548 130-214 R199I): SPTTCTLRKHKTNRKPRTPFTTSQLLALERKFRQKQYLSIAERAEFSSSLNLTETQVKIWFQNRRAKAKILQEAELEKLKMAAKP

MSX2 [27] = molecular target: MSX2 (Homo sapiens, UniProt P35548 130-214)
Sequence of MSX2 (Homo sapiens, UniProt P35548 130-214) (P35548 130-214): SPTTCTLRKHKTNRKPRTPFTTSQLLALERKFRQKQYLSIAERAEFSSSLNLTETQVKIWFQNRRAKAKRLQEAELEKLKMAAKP

MSX2 [28] = molecular target: MSX2 (Homo sapiens, UniProt P35548 130-214, F161Y)
Sequence of MSX2 (Homo sapiens, UniProt P35548 130-214, F161Y) (P35548 130-214 F161Y): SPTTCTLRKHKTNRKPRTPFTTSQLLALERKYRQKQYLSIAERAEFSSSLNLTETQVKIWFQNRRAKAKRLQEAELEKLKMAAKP

HOXB9 [29] = molecular target: HOXB9 (Homo sapiens, UniProt P17482 171-250)
Sequence of HOXB9 (Homo sapiens, UniProt P17482 171-250) (P17482 171-250): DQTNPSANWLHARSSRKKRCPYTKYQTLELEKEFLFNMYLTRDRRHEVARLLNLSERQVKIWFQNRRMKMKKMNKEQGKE

HOXB9 [30] = molecular target: HOXB9 (Homo sapiens, UniProt P17482 171-250, R186Q)
Sequence of HOXB9 (Homo sapiens, UniProt P17482 171-250, R186Q) (P17482 171-250 R186Q): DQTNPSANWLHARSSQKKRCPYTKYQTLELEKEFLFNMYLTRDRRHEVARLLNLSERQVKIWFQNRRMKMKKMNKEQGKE

Sequence of SHOX (Homo sapiens, UniProt O15266 103-189) (O15266 103-189): as the sequence (O15266 103-189 R173C) above, with C71R counted along it

Sequence: CGCCGAGC
- binding signal (SHOX [1]): 7.14 upbm affinity estimate (log intensity, higher = more binding, comparable within an allelic series)
- binding signal (PAX4 [2]): 9.36 upbm affinity estimate (log intensity, higher = more binding, comparable within an allelic series)
- binding signal (PAX4 [3]): 9.47 upbm affinity estimate (log intensity, higher = more binding, comparable within an allelic series)
- binding signal (ALX3 [4]): 7.72 upbm affinity estimate (log intensity, higher = more binding, comparable within an allelic series)
- binding signal (PAX4 [5]): 9.48 upbm affinity estimate (log intensity, higher = more binding, comparable within an allelic series)
- binding signal (SHOX [6]): 7.23 upbm affinity estimate (log intensity, higher = more binding, comparable within an allelic series)
- binding signal (PAX4 [7]): 9.31 upbm affinity estimate (log intensity, higher = more binding, comparable within an allelic series)
- binding signal (ALX3 [8]): 7.76 upbm affinity estimate (log intensity, higher = more binding, comparable within an allelic series)
- binding signal (PAX4 [9]): 9.32 upbm affinity estimate (log intensity, higher = more binding, comparable within an allelic series)
- binding signal (ALX3 [10]): 7.81 upbm affinity estimate (log intensity, higher = more binding, comparable within an allelic series)
- binding signal (ALX3 [11]): 7.74 upbm affinity estimate (log intensity, higher = more binding, comparable within an allelic series)
- binding signal (PAX4 [12]): 9.41 upbm affinity estimate (log intensity, higher = more binding, comparable within an allelic series)
- binding signal (ALX3 [13]): 7.79 upbm affinity estimate (log intensity, higher = more binding, comparable within an allelic series)

Sequence: GGAGGGAA
- binding signal (SHOX [1]): 7.13 upbm affinity estimate (log intensity, higher = more binding, comparable within an allelic series)
- binding signal (PRRX1 [14]): 9.41 upbm affinity estimate (log intensity, higher = more binding, comparable within an allelic series)
- binding signal (SHOX [6]): 7.16 upbm affinity estimate (log intensity, higher = more binding, comparable within an allelic series)
- binding signal (PRRX1 [15]): 9.45 upbm affinity estimate (log intensity, higher = more binding, comparable within an allelic series)

Sequence: CCCTCCCG
- binding signal (SHOX [1]): 6.94 upbm affinity estimate (log intensity, higher = more binding, comparable within an allelic series)
- binding signal (ALX4 [16]): 8.02 upbm affinity estimate (log intensity, higher = more binding, comparable within an allelic series)
- binding signal (ALX4 [17]): 8.18 upbm affinity estimate (log intensity, higher = more binding, comparable within an allelic series)
- binding signal (SHOX [6]): 7.03 upbm affinity estimate (log intensity, higher = more binding, comparable within an allelic series)

Sequence: CGCCTCCC
- binding signal (SHOX [1]): 7 upbm affinity estimate (log intensity, higher = more binding, comparable within an allelic series)
- binding signal (PAX4 [2]): 9.2 upbm affinity estimate (log intensity, higher = more binding, comparable within an allelic series)
- binding signal (PAX4 [3]): 9.23 upbm affinity estimate (log intensity, higher = more binding, comparable within an allelic series)
- binding signal (PAX4 [5]): 9.17 upbm affinity estimate (log intensity, higher = more binding, comparable within an allelic series)
- binding signal (SHOX [6]): 6.98 upbm affinity estimate (log intensity, higher = more binding, comparable within an allelic series)
- binding signal (PAX4 [7]): 9.03 upbm affinity estimate (log intensity, higher = more binding, comparable within an allelic series)
- binding signal (PAX4 [9]): 9.1 upbm affinity estimate (log intensity, higher = more binding, comparable within an allelic series)
- binding signal (PAX4 [12]): 9.17 upbm affinity estimate (log intensity, higher = more binding, comparable within an allelic series)

Sequence: GGCGCGAA
- binding signal (SHOX [1]): 7.15 upbm affinity estimate (log intensity, higher = more binding, comparable within an allelic series)
- binding signal (HOXC10 [18]): 10.1 upbm affinity estimate (log intensity, higher = more binding, comparable within an allelic series)
- binding signal (SHOX [6]): 7.19 upbm affinity estimate (log intensity, higher = more binding, comparable within an allelic series)
- binding signal (HOXC10 [19]): 10.1 upbm affinity estimate (log intensity, higher = more binding, comparable within an allelic series)

Sequence: AGCTCCAG
- binding signal (SHOX [1]): 7.12 upbm affinity estimate (log intensity, higher = more binding, comparable within an allelic series)
- binding signal (ALX4 [16]): 7.91 upbm affinity estimate (log intensity, higher = more binding, comparable within an allelic series)
- binding signal (ALX4 [17]): 8.27 upbm affinity estimate (log intensity, higher = more binding, comparable within an allelic series)
- binding signal (ALX1 [20]): 6.26 upbm affinity estimate (log intensity, higher = more binding, comparable within an allelic series)
- binding signal (SHOX [6]): 7.22 upbm affinity estimate (log intensity, higher = more binding, comparable within an allelic series)
- binding signal (ALX1 [21]): 6.27 upbm affinity estimate (log intensity, higher = more binding, comparable within an allelic series)
- binding signal (ALX1 [22]): 6.1 upbm affinity estimate (log intensity, higher = more binding, comparable within an allelic series)

Sequence: CCACCCGG
- binding signal (SHOX [1]): 7.19 upbm affinity estimate (log intensity, higher = more binding, comparable within an allelic series)
- binding signal (ALX4 [16]): 8.21 upbm affinity estimate (log intensity, higher = more binding, comparable within an allelic series)
- binding signal (ALX4 [17]): 8.29 upbm affinity estimate (log intensity, higher = more binding, comparable within an allelic series)
- binding signal (ALX1 [20]): 6.62 upbm affinity estimate (log intensity, higher = more binding, comparable within an allelic series)
- binding signal (SHOX [6]): 7.17 upbm affinity estimate (log intensity, higher = more binding, comparable within an allelic series)
- binding signal (ALX1 [21]): 6.65 upbm affinity estimate (log intensity, higher = more binding, comparable within an allelic series)
- binding signal (VAX1 [23]): 7.3 upbm affinity estimate (log intensity, higher = more binding, comparable within an allelic series)
- binding signal (VAX1 [24]): 7 upbm affinity estimate (log intensity, higher = more binding, comparable within an allelic series)
- binding signal (ALX1 [22]): 6.35 upbm affinity estimate (log intensity, higher = more binding, comparable within an allelic series)
- binding signal (VAX1 [25]): 7.13 upbm affinity estimate (log intensity, higher = more binding, comparable within an allelic series)

Sequence: ACCGGCTG
- binding signal (SHOX [1]): 7.1 upbm affinity estimate (log intensity, higher = more binding, comparable within an allelic series)
- binding signal (MSX2 [26]): 9.47 upbm affinity estimate (log intensity, higher = more binding, comparable within an allelic series)
- binding signal (SHOX [6]): 7.13 upbm affinity estimate (log intensity, higher = more binding, comparable within an allelic series)
- binding signal (MSX2 [27]): 9.51 upbm affinity estimate (log intensity, higher = more binding, comparable within an allelic series)
- binding signal (MSX2 [28]): 9.53 upbm affinity estimate (log intensity, higher = more binding, comparable within an allelic series)

Sequence: AATTAGGA
- binding signal (SHOX [1]): 11.4 upbm affinity estimate (log intensity, higher = more binding, comparable within an allelic series)
- binding signal (HOXB9 [29]): 10.3 upbm affinity estimate (log intensity, higher = more binding, comparable within an allelic series)
- binding signal (SHOX [6]): 9.06 upbm affinity estimate (log intensity, higher = more binding, comparable within an allelic series)
- binding signal (HOXB9 [30]): 10.2 upbm affinity estimate (log intensity, higher = more binding, comparable within an allelic series)

Sequence: GCCTTGCC
- binding signal (SHOX [1]): 7.17 upbm affinity estimate (log intensity, higher = more binding, comparable within an allelic series)
- binding signal (MSX2 [26]): 9.62 upbm affinity estimate (log intensity, higher = more binding, comparable within an allelic series)
- binding signal (SHOX [6]): 7.18 upbm affinity estimate (log intensity, higher = more binding, comparable within an allelic series)
- binding signal (MSX2 [27]): 9.57 upbm affinity estimate (log intensity, higher = more binding, comparable within an allelic series)
- binding signal (MSX2 [28]): 9.57 upbm affinity estimate (log intensity, higher = more binding, comparable within an allelic series)
